The supplement of paper PMC8728848
Many of the other results were omitted from the sample, so the strongest signals are more common in it than they were.

Key:
Assay in all cases: glycan array binding signal (z-score within array); higher = stronger binding
Details in all cases: glycan notation: IUPAC condensed, linker removed
[1] = target: Fuc(a1-2)Gal(b1-4)Fuc(a1-3)]GlcNAc(b1-2)Man(a1-3)[Fuc(a1-2)Gal(b1-4)[Fuc(a1-3)]GlcNAc(b1-2)Man(a1-6)]Man(b1-4)GlcNAc(b1-4)GlcNAc
Summary of the method: (§1)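 The binding signal is a Z-score computed within each array. Data were drawn from 3228 arrays in the Consortium for Functional Glycomics database, restricted to those with a known protein sequence. Scores were averaged over arrays of the same protein sequence at different concentrations or buffers, and over linkers, and negative values can be taken as non-binding.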

[2] = target: Fuc(a1-2)Gal(b1-4)GlcNAc(b1-2)Man(a1-3)[Fuc(a1-2)Gal(b1-4)GlcNAc(b1-2)Man(a1-6)]Man(b1-4)GlcNAc(b1-4)[Fuc(a1-6)]GlcNAc
Summary of the method: as §1

[3] = target: Fuc(a1-2)Gal(b1-4)GlcNAc(b1-2)[Fuc(a1-2)Gal(b1-4)GlcNAc(b1-4)]Man(a1-3)[Fuc(a1-2)Gal(b1-4)GlcNAc(b1-2)Man(a1-6)]Man(b1-4)GlcNAc(b1-4)GlcNAc
Summary of the method: as §1

[4] = target: Fuc(a1-2)[Gal(a1-3)]Gal(b1-3)GlcNAc(b1-2)Man(a1-3)[Fuc(a1-2)[Gal(a1-3)]Gal(b1-3)GlcNAc(b1-2)Man(a1-6)]Man(b1-4)GlcNAc(b1-4)[Fuc(a1-6)]GlcNAc
Summary of the method: as §1

[5] = target: Fuc(a1-2)[Gal(a1-4)]Gal(b1-4)GlcNAc
Summary of the method: as §1

[6] = target: Fuc(a1-3)[Gal(b1-4)]Glc6S
Summary of the method: as §1

[7] = target: Fuc(a1-3)[Gal(b1-4)]GlcNAc6S
Summary of the method: as §1

[8] = target: Fuc(a1-3)[GalNAc(b1-4)]GlcNAc6S
Summary of the method: as §1

[9] = target: Gal(a1-3)Gal(b1-3)GlcNAc
Summary of the method: as §1

[10] = target: Gal(a1-3)GalNAc
Summary of the method: as §1

[11] = target: Gal(b1-3)GalNAc(b1-3)Gal(a1-4)Gal(b1-4)Glc
Summary of the method: as §1

[12] = target: Gal(b1-3)GlcNAc(b1-6)Gal(b1-4)GlcNAc
Summary of the method: as §1

[13] = target: Gal(b1-3)[Neu5Ac(a2-6)]GalNAc
Summary of the method: as §1

[14] = target: Gal(b1-4)GlcNAc(b1-2)[Gal(b1-4)GlcNAc(b1-6)]Man(a1-6)[Gal(b1-4)GlcNAc(b1-2)Man(a1-3)]Man(b1-4)GlcNAc(b1-4)[Fuc(a1-6)]GlcNAc
Summary of the method: as §1

[15] = target: Gal(b1-4)GlcNAc(b1-3)Gal(b1-4)GlcNAc(b1-3)[Gal(b1-4)GlcNAc(b1-3)Gal(b1-4)GlcNAc(b1-6)]GalNAc
Summary of the method: as §1

[16] = target: Gal(b1-4)GlcNAc(b1-3)[GlcNAc(b1-6)]Gal(b1-4)GlcNAc
Summary of the method: as §1

[17] = target: GalNAc(a1-3)GalNAc(b1-3)Gal(a1-4)Gal(b1-4)Glc
Summary of the method: as §1

[18] = target: GalNAc(b1-3)Gal(a1-6)Gal(b1-4)Glc
Summary of the method: as §1

[19] = target: GalNAc(b1-4)GlcNAc(b1-2)Man
Summary of the method: as §1

[20] = target: GalNAc(b1-4)GlcNAc(b1-2)Man(a1-3)[GalNAc(b1-4)GlcNAc(b1-2)Man(a1-6)]Man(b1-4)GlcNAc(b1-4)GlcNAc
Summary of the method: as §1

[21] = target: GalNAc3S(b1-4)GlcNAc
Summary of the method: as §1

[22] = target: GlcNAc(a1-3)Gal(b1-4)GlcNAc
Summary of the method: as §1

[23] = target: GlcNAc(a1-4)Gal(b1-4)GlcNAc(b1-3)Gal(b1-4)Glc
Summary of the method: as §1

[24] = target: GlcNAc(b1-2)Man(a1-3)[GlcNAc(b1-2)Man(a1-6)]Man(b1-4)GlcNAc(b1-4)GlcNAc
Summary of the method: as §1

[25] = target: GlcNAc(b1-2)Man(a1-3)[GlcNAc(b1-4)][GlcNAc(b1-2)Man(a1-6)]Man(b1-4)GlcNAc(b1-4)GlcNAc
Summary of the method: as §1

B1: AFCNVH (Aspergillus fumigatus) (protein)
chain: MSLRGFHTTCDTIVLKDKHILSSRCKRPDGTYSFSEIDLNDCLGNNNGKFVWGGESFVDSASQVNLALEGGEGRPMLHAQLNDWHGSVQSASVNLGECIQNEAGGLEYMHC
glycan array binding signal (z-score) [1]: -0.233 | glycan array binding signal (z-score) [2]: -0.175 | glycan array binding signal (z-score) [3]: -0.277 | glycan array binding signal (z-score) [4]: -0.326 | glycan array binding signal (z-score) [5]: 0.231 | glycan array binding signal (z-score) [6]: -0.331 | glycan array binding signal (z-score) [7]: -0.372 | glycan array binding signal (z-score) [8]: 0.612 | glycan array binding signal (z-score) [9]: -0.453 | glycan array binding signal (z-score) [10]: -0.37 | glycan array binding signal (z-score) [11]: -0.212 | glycan array binding signal (z-score) [12]: -0.391 | glycan array binding signal (z-score) [13]: -0.504 | glycan array binding signal (z-score) [14]: -0.378 | glycan array binding signal (z-score) [15]: -0.168 | glycan array binding signal (z-score) [16]: 4.53 | glycan array binding signal (z-score) [17]: -0.347 | glycan array binding signal (z-score) [18]: -0.462 | glycan array binding signal (z-score) [19]: 4.18 | glycan array binding signal (z-score) [20]: 4.08 | glycan array binding signal (z-score) [21]: 1.43 | glycan array binding signal (z-score) [22]: 4.61 | glycan array binding signal (z-score) [23]: 3.99 | glycan array binding signal (z-score) [24]: -0.164 | glycan array binding signal (z-score) [25]: 4.58
